Experimental findings from PubChem BioAssay are described below.

A number with no mark means an inactive call. Active and inactive are the calls of the source. Cut-off read from the data, not from the text of the source: active = inhibition above about 28%; inactive = the rest.

The assay can be described thus: StAR promoter reporter inhibitors, counter-screen for LRH-1 inverse agonist project, cell-based, luminescence, high throughput (AID 651611). Conditions: StAR promoter luciferase reporter counterscreen, at 3.6 µM, stronger effect = higher value.
With `CC(=O)Oc1ccc(N(C(C)=O)S(=O)(=O)c2ccccc2)c2ccccc12`, the inhibition is 13%.

Consider `CCc1c(C)nc(SCC(=O)Nc2ccc3c(c2)OCCO3)[nH]c1=O`, for which the inhibition was 14.5%. The value for `O=C(CCl)NCCCN(C(=O)C(Cl)Cl)c1ccc([N+](=O)[O-])cc1` was 16.7%; that for `CCOc1ccc(Br)cc1C1=NN(C(C)=O)C(c2ccc([N+](=O)[O-])s2)O1` (stereo unspecified) was 17.9%.

In the case of `COc1ccc(NC(=O)Cn2c(C)cc(=O)c3ccccc32)cc1`, the inhibition was 0.15%.

Regarding `Cc1cc(=O)oc2cc(OCC(=O)N3CCN(C(=O)C4COc5ccccc5O4)CC3)ccc12` (stereo unspecified), the inhibition is 21.1%.

Turning to `COc1ccc(OCCNC(=O)C2(C)CCN2Cc2ccc3ccccc3c2)cc1` (stereo unspecified), the inhibition was 13.6%. The value for `CCOc1ccc(NC(=O)COC(=O)c2ncc(Cl)c(Cl)c2Cl)cc1` was 21.6%.

With `Oc1[nH]c2ccc(Br)cc2c1N=NC(=S)N1CCOCC1`, the inhibition is 83.2% (active).

`C#CCSc1nsc(SCC#C)c1C#N`: the inhibition was 3.79%. `c1ccc(-c2nc(NCc3cccnc3)c3oc4ccccc4c3n2)cc1`: the inhibition was 19.2%. For `O=C(CSc1n[nH]c(-c2ccccn2)n1)Nc1ccc(Cl)cc1`, the inhibition is 36.3% (active). In the case of `COc1ccc(NC(=O)COC(=O)c2c(-c3ccccc3)noc2C)cc1` it was 15.3%; in that of `CCOc1ccc2c(c1)sc(N)[n+]2Cc1cc(C)cc2cccnc12`, 30.7% (active). On to `COc1cccc(-c2nc(NCC3CCCO3)c3ccccc3n2)c1O` (stereo unspecified), for which the inhibition was 31.9% (active). In the case of `CN(C)c1ccc(NC(=O)CN2CCC(NC(=O)C3CCCCC3)CC2)cc1` it was 12.2%.

The inhibition is how much of the control response was suppressed.
